# Laboratory results published in the supplement of paper PMC6992640.
# System: HCI16 (cells of a triple-negative basal-like breast cancer xenograft)
# Test: cell viability (% of vehicle); higher = less cytotoxic
# Conditions: 10 µM; 72 h
# 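Note: PDX cells carrying CMV promoter-driven luciferase, viability read as total photon flux per second by IVIS imaging following D-luciferin, vehicle control 0.1% DMSO.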
row,SMILES,cell viability
1,CC1COc2c(N3CCN(C)CC3)c(F)cc3c(=O)c(C(=O)O)cn1c23 (stereo not given) [Ofloxacin],133
2,"Cc1cc(Nc2cc(N3CCN(C)CC3)nc(Sc3ccc(NC(=O)C4CC4)cc3)n2)n[nH]1 [VX-680 (MK-0457,Tozasertib)]",111
3,O=C([O-])P(=O)([O-])[O-].[Na+].[Na+].[Na+] [Foscarnet Sodium],133
4,CN1CCC(OC(c2ccccc2)c2ccccc2)CC1.Cl [Diphenylpyraline HCl],91.7
5,COc1cc(OC)c(C(=O)CCCN2CCCC2)c(OC)c1.Cl [Buflomedil HCl],122
6,CC(C)(O)c1ccccc1CCC(SCC1(CC(=O)[O-])CC1)c1cccc(C=Cc2ccc3ccc(Cl)cc3n2)c1.[Na+] (stereo not given) [Montelukast Sodium],165
7,CC(=O)Oc1ccccc1C(=O)O [Aspirin (Acetylsalicylic acid)],151
8,CCN(CCCc1ccccc1)CCCc1ccccc1.O=C(O)CC(O)(CC(=O)O)C(=O)O [Alverine Citrate],118
9,CC#CCn1c(N2CCCC(N)C2)nc2c1c(=O)n(Cc1nc(C)c3ccccc3n1)c(=O)n2C (stereo not given) [Linagliptin (BI-1356)],179
10,Cc1cc2c(s1)=Nc1ccccc1NC=2N1CCN(C)CC1 [Olanzapine],112
11,CC1(O)CC(c2nc(-c3ccc4ccc(-c5ccccc5)nc4c3)c3c(N)nccn23)C1 (stereo not given) [Linsitinib],127
12,Cc1cn(C2CC(O)C(CO)O2)c(=O)[nH]c1=O (stereo not given) [Telbivudine],99.4
13,Nc1ncnc2c1ncn2C1OC(CO)C(O)C1O (stereo not given) [Adenosine],97.7
14,CC(=O)[C@@]1(O)CC[C@H]2[C@@H]3CCC4=CC(=O)CCC4=C3[C@@H](c3ccc(N(C)C)cc3)C[C@@]21C [Ulipristal],118
15,Cc1c(OCC(F)(F)F)ccnc1CS(=O)c1nc2ccccc2[nH]1 (stereo not given) [Dexlansoprazole],170
16,c1cc(CN2CCCNCCNCCCNCC2)ccc1CN1CCCNCCNCCCNCC1 [Plerixafor (AMD3100)],87.9
17,COS(=O)(=O)[O-].C[N+]1(C)CCC(=C(c2ccccc2)c2ccccc2)CC1 [Diphemanil Methylsulfate],84.7
18,CC(O)C1C(=O)N2C(C(=O)OCOC(=O)C(C)(C)C)=C(SC3CN(C4=NCCS4)C3)C(C)C12 (stereo not given) [Tebipenempivoxil],89.7

row,SMILES,cell viability
1,O=C(NC(CO)C(O)c1ccc([N+](=O)[O-])cc1)C(Cl)Cl (stereo not given) [Chloramphenicol],90.9
2,Cc1ccc(Nc2nccc(N(C)c3ccc4c(C)n(C)nc4c3)n2)cc1S(N)(=O)=O.Cl,92
3,NC(=O)N1CCC(CC(=O)N2CCC(C3c4ncc(Br)cc4CCc4cc(Cl)cc(Br)c43)CC2)CC1 (stereo not given) [Lonafarnib],170
4,CC(C)OC(=O)OCOP(=O)(COC(C)Cn1cnc2c(N)ncnc21)OCOC(=O)OC(C)C.O=C(O)C=CC(=O)O (stereo not given) [Tenofovir Disoproxil Fumarate],105
5,"CC1(C)SC2C(NC(=O)C(C(=O)[O-])c3ccccc3)C(=O)N2C1C(=O)[O-].[Na+].[Na+] (stereo not given) [Carbenicillin, Disodium Salt]",105
6,CC1C(=O)OC2CC34C5CC(C(C)(C)C)C36C(OC(=O)C6O)OC4(C(=O)O5)C21O (stereo not given) [Ginkgolide A],116
7,CNS(=O)(=O)Cc1ccc2[nH]cc(CCN(C)C)c2c1 [Sumatriptan],110
8,Nc1nc(=O)c2c([nH]1)NCC(CNc1ccc(C(=O)NC(CCC(=O)[O-])C(=O)[O-])cc1)N2C=O.O.O.O.O.O.[Ca+2] (stereo not given) [Leucovorin Calcium],127
9,Nc1nc(Cl)nc2c1ncn2C1OC(CO)C(O)C1F (stereo not given) [Clofarabine],92.9
10,Cc1cc(C2CCCCC2)n(O)c(=O)c1 [Ciclopirox],117
11,NC(=O)C(CCC(F)(F)F)N(Cc1ccc(-c2ncon2)cc1F)S(=O)(=O)c1ccc(Cl)cc1 (stereo not given),96.7
12,O=C(Oc1ccccc1C(=O)O)c1ccccc1O [Sasapyrine],122
13,CCCNS(=O)(=O)Nc1ncnc(OCCOc2ncc(Br)cn2)c1-c1ccc(Br)cc1 [Macitentan],91.8
14,CCCCCCCCCC(=O)NC(Cc1c[nH]c2ccccc12)C(=O)NC(CC(N)=O)C(=O)NC(CC(=O)O)C(=O)NC1C(=O)NCC(=O)NC(CCCN)C(=O)NC(CC(=O)O)C(=O)NC(C)C(=O)NC(CC(=O)O)C(=O)NCC(=O)NC(CO)C(=O)NC(C(C)CC(=O)O)C(=O)NC(CC(=O)c2ccccc2N)C(=O)OC1C (stereo not given) [Daptomycin],111
15,COc1nc(C)nc(Cl)c1NC1=NCCN1 [Moxonidine],95.3
16,NCCCCC(NC(CCc1ccccc1)C(=O)O)C(=O)N1CCCC1C(=O)O.O.O (stereo not given) [Lisinopril dihydrate],130
17,Cc1cc(C2CCCCC2)n(O)c(=O)c1.NCCO [Ciclopirox ethanolamine],123
